# Screening results deposited in PubChem by National Center for Advancing Translational Sciences (NCATS).
# Tau FP inhib: inhibitors of human tau fibril formation; 0.39% of 280,000 active; Potency, µM (highest dose often 57.7 µM), inactives show top-dose activity, negative = inhibition, actives largely listed as inhibitors; K18 P301L tau heparin fibrillization, Alexa594 FP, 6 h; AID 1468; further: potency means the concentration at half of the fitted maximal effect; nearly all actives have a fitted effect of over 55% in size
# Target sequence (P10636 561-689 P618L limits assumed): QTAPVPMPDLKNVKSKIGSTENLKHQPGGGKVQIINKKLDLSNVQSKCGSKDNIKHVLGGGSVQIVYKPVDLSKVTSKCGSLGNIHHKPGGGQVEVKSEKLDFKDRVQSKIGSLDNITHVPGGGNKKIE
#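 Quantitative HTS format: compounds meet 15 uM recombinant K18 P301L tau and Alexa 594-tau tracer in 100 mM sodium acetate pH 7; 20 uM heparin triggers fibrillization at 37 C over 6 hr; FP gives the signal.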
# Tau fluor counter: counter-screen for tau fibril formation inhibitors. 0.93% of 280,000 active. Potency, µM (top dose mostly 57.7 µM), inactives show top-dose activity change, negative = decrease. tau K18 P301L Alexa594 fluorescence, heparin fibrillization. AID 1463; further: potency means the concentration at half of the fitted maximal effect; nearly all actives have a fitted effect of over 55% in size
#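 Human K18 P301L tau (15 uM unlabeled plus 0.24 uM Alexa 594-labeled, final) in 100 mM sodium acetate pH 7 was mixed with compound and 20 uM heparin and incubated 6 hr at 37 C.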
# Coupling enz: counter-screen for Giardia aldolase inhibitors: coupling enzyme system; AID 2472; activity change, negative = inhibition, % at 58.2 µM, hits read low; coupling enzyme system counterscreen, AmpLite Red fluorescence; 0.67% of 290,000 active; in the data active means activity change below about -30%
#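 Final compound at 57.5 uM, incubated 10 min at RT with coupling enzyme reagent (glyceraldehyde-3-phosphate), then 20 min with substrate and AmpLite Red detection. Fluorescence read at 525/598 nm; tests interference with the coupling assay, not aldolase inhibition.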
# Tau ThT inhib: tau fibrillization inhibition (ThT binding). recombinant tau K18 P301L, heparin-induced fibrillization, ThT fluorescence. P10636. 2.1% of 270,000 active. Potency, µM (titrated, usually from 57.4 µM), for the others: at the highest dose activity, negative = inhibition, actives largely listed as inhibitors. AID 1460; further: potency means the concentration at half of the fitted maximal effect; nearly all actives have a fitted effect of over 55% in size
#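 ThT emission at 510 nm, taken 1 hr after adding 30 uM dye, quantifies aggregates formed when 20 uM heparin acts on human tau K18 P301L for 6 hr at 37 C.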
# Sfp PPTase inh: Sfp phosphopantetheinyl transferase inhibition; Q9F4F7; Biochemical Sfp PPTase activity, qHTS; Potency, µM, without a hit: largest response in the series, negative = inhibition, hits mostly inhibitors; 3.5% of 310,000 active;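 further: the enzyme is Sfp with the accession as filed and its product quenches rhodamine fluorescence; potency means the concentration at half of the fitted maximal effect; 0% = enzyme reaction without inhibitor and -100% = no enzyme wells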
#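 After 15 min at room temperature with compound, 15 nM Sfp received 5 uM rhodamine-CoA plus 12.5 uM BHQ-2-ybbR (50 mM Hepes pH 7.6, 10 mM MgCl2). Rate came from the fluorescence difference over 30 min, ex 525/em 598 nm.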
# * = called active by the depositor; ? = inconclusive; . = no result shown; [ ] = another dose, or the depositor's remark. This is a sample that favours compounds with a hit; in the whole collection about 5.2% have one here. Unless noted, the call rests on the fitted dose curve; in most records, active means well fitted curve in the direction sought with a large enough effect; inconclusive means small, poorly fitted or top-dose-only effect, or another doubt; inactive means no such curve, though single readings can be large; an effect the other way counts as inactive or inconclusive. Unless noted, on the % scale 0 is the no-effect control and ±100 the full control effect.
SMILES,Tau FP inhib,Tau fluor counter,Coupling enz,Tau ThT inhib,Sfp PPTase inh
Cc1nc(-c2ccccc2)c(-c2ccncc2)o1,.,.,-1.2,.,10.7%
C=C(C)COc1ccc(-c2[nH]ncc2Oc2cccc(OC)c2)c(O)c1,?,8.91µM*[quencher],-10.0,-15.1%,8.7%
CCCCN(CCCC)S(=O)(=O)c1ccc(NS(=O)(=O)c2ccc(NC(C)=O)cc2)cc1,22.4µM*,?,12.3,?,33.3%
CC(C)C1C(c2ccccc2)NC(c2ccccc2)CC1(O)c1ccc(F)cc1 (stereo not drawn),-5.2%,-18.8%,-2.0,-7.6%,56.2µM*
Cc1ccc2cc(C(c3nnnn3Cc3ccccc3)N3CCc4ccccc43)c(=O)[nH]c2c1 (stereo not drawn),-0.8%,-25.7%,-7.4,?,-11.1%
Cc1cccc(Cn2c(=O)n(-c3ccc(CC(=O)NCc4ccco4)cc3)c(=O)c3sccc32)c1,-7.1%,-1.4%,-0.4,-11.8%,22.4µM*
FC(F)(F)c1cccc(-n2cc(-c3ccccc3)c3c(N4CCCCC4)ncnc32)c1,1.3%,2.9%,.,4.5%,.
O=C(CNc1cccc2ccccc12)N/N=C/C(Br)=C/c1ccccc1,0.9%,14.1µM*[quencher],-4.3,?,6.7%
Cc1ccc(C2(c3ccc(C)cc3)CC2C(=O)Nc2ccc([N+](=O)[O-])cc2O)cc1 (stereo not drawn),?,10µM*[quencher],-15.7,-13.8%,19.0%
c1ccc(C2Oc3ccccc3C3CC(c4cccs4)=NN32)cc1 (stereo not drawn),-14.3%,-21.5%,2.1,?,-3.4%
Cn1cc(-c2nc3cnc(N4CCNCC4)nc3n(Cc3ccc(F)cc3)c2=O)c2ccccc21,.,.,2.6,.,20µM*
COc1ccc2nc(-c3ccccc3)cc(OC)c2c1,-3.6%,-11.9%,-1.8,-7.6%,2.7%
Brc1ccccc1/C=N/Nc1ccccn1,9.8%,-1.9%,-0.8,0.0%,16.1%
COc1cccc(OCCNc2cc(Cl)ccc2[N+](=O)[O-])c1,-3.9%,-29.9%,-11.3,8.91µM*,2.1%
CN(C)S(=O)(=O)N1C(=O)c2ccccc2C1=O,-9.5%,-19.9%,-2.5,-21.2%,12.6µM*
CC(=O)Nc1ccc(OCCOc2ccc([N+](=O)[O-])cc2)cc1,-7.1%,-13.8%,0.7,?,89.1µM*
O=C1c2cccc3c2[C@@H](CCC3)CN1[C@@H]1CN2CCC1CC2,.,.,.,.,2.6%
COc1ccc(OC)c(S(=O)(=O)N(C(C)=O)c2ccc3oc(=O)sc3c2)c1,-12.3%,-17.6%,0.7,?,44.7µM*
NC1(C(=O)O)CCc2cc(C(=O)O)ccc21 (stereo not drawn),-16.6%,-13.6%,.,?,?
Cc1c(NC(=S)NNC(=O)CCC(=O)O)c(=O)n(-c2ccccc2)n1C,-0.9%,-2.4%,-0.6,-2.2%,44.7µM*
Cc1[nH]c2ccccc2c1N=Nc1cccc(C(=O)O)c1,12.3%,-23.2%,7.1,7.94µM*,2.4%
CN(C)c1ccc(/C=C/c2cccc[n+]2[O-])cc1,1.9%,-4.2%,-0.3,-3.8%,7.9%
c1cc2c3c(cccc3c1)NC1(CCC3(CC1)Nc1cccc4cccc(c14)N3)N2,-10.6%,12.6µM*[quencher],-11.9,15.8µM*,?
CCCCN1C(=O)C2Cc3c([nH]c4ccccc34)CN2C1=S (stereo not drawn),7.7%,?,-7.2,?,56.2µM*
COc1ccccc1N1CCN(/N=C/C=C/c2ccccc2[N+](=O)[O-])CC1,12.1%,?,-0.3,14.1µM*,-3.9%
SMILES,Tau FP inhib,Tau fluor counter,Coupling enz,Tau ThT inhib,Sfp PPTase inh
COCCOC(=O)c1c(C)nc(SCC(=O)Nc2cccc3ccccc23)c(C#N)c1-c1ccco1,1.6%,-26.5%,-0.8,-14.6%,7.94µM*
Oc1c(Br)cc(Br)cc1C=Nc1ccc2c(c1)OCCO2,?,-16.2%,-6.3,11.2µM*,-17.3%
CC(=O)c1cc(O)c2ccccc2c1O,?,?,-33.0*,28.2µM*,44.7µM*
c1ccc(CCc2nn3c(C4COc5ccccc5O4)nnc3s2)cc1 (stereo not drawn),-1.8%,1.4%,0.2,-8.8%,-71.9%
COc1ccc(NC(=S)N2CCN(C(=O)c3ccco3)CC2)cc1,.,.,-1.6,.,-0.7%
Cc1c(C(=O)Nc2ccccc2)cn2c(nc3ccccc32)c1C#N,-16.1%,-0.4%,0.6,-0.9%,0.7%
Cc1ccccc1C(=O)NNC(=O)/C=C\C(=O)O,-4.4%,-10.4%,-2.3,-15.4%,22.4µM*
CS(=O)(=O)c1ccc(Cn2c3c(c4cc(F)cc(F)c42)CCC[C@H]3CC(=O)O)cc1,1.7%,-11.6%,12.5,?,-8.5%
